From PubChem BioAssay
In the library only some 19% were active in any assay of this set; here they are far more common.
DT40 TDP1 no CPT: qHTS for Inhibitors of human tyrosyl-DNA phosphodiesterase 1 (TDP1): qHTS in cells in absence of CPT. Potency, µM (doses to about 46.2 µM), usual class: inhibitors. DT40 Tdp1-/- hTDP1 cells, no CPT, ATP luminescence, 48 h. 15% of 420,000 active. AID 686978, 2013; also: nearly all actives have a fitted effect of over 55% in size
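Compound effects on proliferation are scored in DT40 Tdp1-/-;hTDP1 cells in the absence of CPT. ATP levels (CellTiter-Glo luminescence) are recorded after a ≥48 hr, 37 °C incubation.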
HT1080NT lethal: kills 2HG-producing HT-1080-NT fibrosarcoma cells. Potency, µM (top dose mostly 46.1 µM), actives largely listed as cytotoxic. AID 686970. 1.6% of 360,000 active. HT-1080-NT fibrosarcoma viability, CellTiter-Glo ATP luminescence, 48 h;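 also: NT is the 2HG producing partner of a matched IDH1 knockdown line; nearly all actives have a fitted effect of over 55% in size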
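Compounds were tested in concentration-response format on HT-1080-NT cells for 48 hours at 37 degrees C. Cell viability came from CellTiter-Glo luminescence; curves were classified by r2, response magnitude and activity.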
TDP1 cell CPT: DT40-hTDP1 cell growth loss with CPT; chicken DT40 Tdp1-/-;hTDP1 cells + 20 nM CPT, ATP luminescence, 48 h; Potency, µM (series often up to 46.2 µM), usual class: inhibitors; 12% of 420,000 active; AID 686979; also: nearly all actives have a fitted effect of over 55% in size
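Cell growth measured by CellTiter-Glo luminescence after a minimum 48 h, 37 C compound exposure with 20 nM CPT in Tdp1-knockout DT40 cells stably expressing hTDP1, seeded 400/well; qHTS titration format.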
IL1B secr inh: inflammasome signaling inhibition, IL-1 beta readout. THP-1 LPS/ATP IL-1B secretion, AlphaLISA, 16 h; active compounds read low. activity change, % at 57.5 µM. 4.7% of 360,000 active; in the data active = activity change below about -50%; inconclusive = mostly about -30% to -49%
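THP-1 cells pretreated 1 hr with compounds (up to 57.5 uM final), then stimulated with LPS (250 ng/mL final) plus ATP (1.25 mM final); secreted IL-1B measured by AlphaLISA after 16 hr, decreased signal indicating inhibition.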
HT1080 IDH1KD tx: HT-1080 IDH1 knockdown cell toxicity (counter line) | HT-1080 IDH1 knockdown viability, ATP luminescence, 48 h | Potency, µM (highest dose often 46.1 µM), hits mostly cytotoxic | 2% of 360,000 active
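Using the IDH1-knockdown HT-1080 line run in the same batch and compound series as the NT line, viability after 48 h at 37 °C was determined by CellTiter-Glo luminescence and expressed as % activity.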
Hits are given with their value; [ ] = dose if it differs, or a comment. Unless noted, calls follow the shape of the dose curve; as a rule, active = well fitted curve in the direction sought with a large enough effect; inconclusive = small, poorly fitted or top-dose-only effect, or another doubt; inactive = no such curve, though single readings can be large; an effect the other way counts as inactive or inconclusive.

Screening CC(=O)c1c(C)[nH]c(C(=O)Nc2ccccn2)c1C returned DT40 TDP1 no CPT inactive, HT1080NT lethal inactive, TDP1 cell CPT inactive, IL1B secr inh inactive and HT1080 IDH1KD tx inactive.
`Cc1cccn2c(=O)c(/C=C(\C#N)C(=O)NC3CCS(=O)(=O)C3)c(N3CC(C)OC(C)C3)nc12` (stereo unspecified) gave DT40 TDP1 no CPT inactive, HT1080NT lethal inactive, TDP1 cell CPT inactive, IL1B secr inh inactive and HT1080 IDH1KD tx inactive.
Screening COc1ccc(NC(=S)N2CCC(C(=O)c3ccc(C)cc3)CC2)c(OC)c1 returned DT40 TDP1 no CPT 9.2µM, HT1080NT lethal inactive, TDP1 cell CPT 13µM, IL1B secr inh inactive and HT1080 IDH1KD tx inactive.
For O=C(c1ccncc1)N1CCC2(CC1)CCN(c1ccccc1)CC2 the results were DT40 TDP1 no CPT inconclusive and TDP1 cell CPT inactive.
Screening Cc1cc(C)cc(C(O)c2ncc(-c3ccccc3C)[nH]2)c1 (stereo unspecified) returned DT40 TDP1 no CPT inconclusive, HT1080NT lethal inconclusive, TDP1 cell CPT inconclusive, IL1B secr inh inactive and HT1080 IDH1KD tx inconclusive.
Screening COc1ccc2ccccc2c1/C=N/O returned DT40 TDP1 no CPT inactive, HT1080NT lethal inactive, TDP1 cell CPT inactive, IL1B secr inh inactive and HT1080 IDH1KD tx inactive.
COc1cccc(CNC(=S)Nc2ccc3c(c2)c(=O)n(C)n3C)c1 was read as DT40 TDP1 no CPT inactive, HT1080NT lethal inconclusive, TDP1 cell CPT inactive, IL1B secr inh inactive and HT1080 IDH1KD tx inactive.
Screening COc1cc2c(cc1OC)-c1cc(Nc3cccc(F)c3)nc(=O)n1CC2 returned DT40 TDP1 no CPT inconclusive, HT1080NT lethal inactive, TDP1 cell CPT inactive, IL1B secr inh inactive and HT1080 IDH1KD tx inactive.
For Cc1ccc(C)c2[nH]c(=O)c(CN(CCCN(C)C)C(=O)NCc3ccccc3)cc12 the results were DT40 TDP1 no CPT 23.1µM, HT1080NT lethal inactive, TDP1 cell CPT inconclusive, IL1B secr inh inconclusive and HT1080 IDH1KD tx inactive.
`CN(C1=NS(=O)(=O)c2ccccc21)c1ccc(OC(=O)c2ccncc2)cc1` gave DT40 TDP1 no CPT inactive, HT1080NT lethal inactive, TDP1 cell CPT inactive, IL1B secr inh inactive and HT1080 IDH1KD tx inactive.
For CC[C@H](CC[C@@H](C)[C@H]1CC[C@H]2[C@@H]3CC=C4C[C@@H](O)CC[C@]4(C)[C@H]3CC[C@]12C)C(C)C the results were DT40 TDP1 no CPT inactive and TDP1 cell CPT inactive.
Screening COc1cc(NC(=O)Cc2cccs2)cc(OC)c1 returned DT40 TDP1 no CPT 18.4µM, HT1080NT lethal inactive, TDP1 cell CPT inconclusive, IL1B secr inh inactive and HT1080 IDH1KD tx inactive.
Screening COc1ccc(C(=O)Nc2ccc(SC(F)F)cc2)cc1 returned DT40 TDP1 no CPT inconclusive, HT1080NT lethal inactive, TDP1 cell CPT inactive, IL1B secr inh inactive and HT1080 IDH1KD tx inactive.
CCN(CC)C(=O)CSc1nc(O)c(Cc2ccccc2)c(=O)n1-c1ccc(C)cc1 was read as DT40 TDP1 no CPT 13µM, HT1080NT lethal inactive, TDP1 cell CPT inconclusive, IL1B secr inh inactive and HT1080 IDH1KD tx inactive.
Screening CCOc1cccc(/C=N/NC(=O)c2cc(-c3cccn3C)n[nH]2)c1O returned DT40 TDP1 no CPT 9.2µM, HT1080NT lethal inactive, TDP1 cell CPT 5.8µM, IL1B secr inh inactive and HT1080 IDH1KD tx inconclusive.
O=c1[nH]c(O)c(/C=C2\C=Nc3ccc(Br)cc32)[nH]1 was read as DT40 TDP1 no CPT inactive, HT1080NT lethal inactive, TDP1 cell CPT inactive, IL1B secr inh inconclusive and HT1080 IDH1KD tx inactive.
`Cc1cc(-c2ccnc(-n3ncc(C(=O)NCC4COCCO4)c3C3CC3)n2)c(C)s1` (stereo unspecified) gave DT40 TDP1 no CPT 6.5µM and TDP1 cell CPT 9.2µM.
Screening COCCn1c(C)cc(C(=O)CSc2nc3ccccc3c(=O)n2Cc2ccco2)c1C returned DT40 TDP1 no CPT inconclusive, HT1080NT lethal inactive, TDP1 cell CPT 6.51µM, IL1B secr inh inactive and HT1080 IDH1KD tx inactive.
For O=C(NC(=S)Nc1ccc(N2CCCCC2)cc1)c1cccs1 the results were DT40 TDP1 no CPT inconclusive, HT1080NT lethal 1.3µM, TDP1 cell CPT 21µM, IL1B secr inh inconclusive and HT1080 IDH1KD tx 4µM.
Screening O=C(c1cc2nc(-c3cccs3)cc(C(F)(F)F)n2n1)N1CCCc2ccccc21 returned DT40 TDP1 no CPT inconclusive, HT1080NT lethal inactive, TDP1 cell CPT 18µM, IL1B secr inh inactive and HT1080 IDH1KD tx inactive.
